Our source for the Percent Effect values is ChEMBL document CHEMBL3988442, “University of Dundee, Small-Polar-MMV Screening Library” (2021).

Holding throughout (parameters): scale not given: direction of the effect not stated beside the values
The target of assay [1] is Protein translocase subunit SecA (Escherichia coli (strain K12)) (UniProt P10408). As to the kind of experiment: Assay to Identify E. coli SecA ATPase Inhibitors. The note with it: 30 µM. The format is functional.
Assay [2] deals with T1, Ubiquitin-activating enzyme e1, putative (Leishmania donovani (strain BPK282A1)) (UniProt E9BSI1).
T1 sequence (whole entry): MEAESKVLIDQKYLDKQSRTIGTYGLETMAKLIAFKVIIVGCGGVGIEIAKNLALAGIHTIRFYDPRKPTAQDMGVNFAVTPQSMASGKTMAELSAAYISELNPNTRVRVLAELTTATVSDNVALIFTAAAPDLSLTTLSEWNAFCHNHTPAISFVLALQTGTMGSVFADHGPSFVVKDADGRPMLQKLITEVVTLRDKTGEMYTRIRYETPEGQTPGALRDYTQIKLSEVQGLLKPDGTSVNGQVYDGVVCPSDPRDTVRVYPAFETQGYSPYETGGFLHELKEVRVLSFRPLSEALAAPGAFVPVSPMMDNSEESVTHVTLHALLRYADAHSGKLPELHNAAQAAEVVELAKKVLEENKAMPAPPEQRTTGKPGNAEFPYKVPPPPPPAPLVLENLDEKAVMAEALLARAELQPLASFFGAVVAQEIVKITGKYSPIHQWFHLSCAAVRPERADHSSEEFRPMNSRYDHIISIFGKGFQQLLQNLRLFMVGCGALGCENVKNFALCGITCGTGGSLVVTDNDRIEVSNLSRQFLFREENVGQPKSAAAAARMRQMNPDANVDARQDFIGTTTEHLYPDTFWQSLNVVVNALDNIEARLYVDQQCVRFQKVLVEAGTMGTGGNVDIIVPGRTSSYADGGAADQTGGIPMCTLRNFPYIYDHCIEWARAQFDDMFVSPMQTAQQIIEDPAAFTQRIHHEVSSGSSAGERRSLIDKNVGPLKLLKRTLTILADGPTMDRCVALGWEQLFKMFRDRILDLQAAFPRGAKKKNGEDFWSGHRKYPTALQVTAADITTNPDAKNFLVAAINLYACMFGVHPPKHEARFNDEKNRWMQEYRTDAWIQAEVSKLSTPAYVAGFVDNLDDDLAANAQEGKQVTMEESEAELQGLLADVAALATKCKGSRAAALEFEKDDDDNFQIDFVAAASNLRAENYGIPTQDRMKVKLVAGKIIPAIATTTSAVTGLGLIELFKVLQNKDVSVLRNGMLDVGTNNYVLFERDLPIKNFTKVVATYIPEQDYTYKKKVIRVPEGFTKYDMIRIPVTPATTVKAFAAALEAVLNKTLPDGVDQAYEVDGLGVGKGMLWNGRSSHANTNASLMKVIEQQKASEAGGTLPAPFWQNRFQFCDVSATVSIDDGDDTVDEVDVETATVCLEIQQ
As to the kind of experiment: Leishmania donovani Ubiquitin Activating Enzyme (LdE1). It counts as functional. The note with it: 30 µM.

Assay [3] concerns the target AMP-activated protein kinase, AMPK (Homo sapiens) (UniProt P54646+O43741+P54619+Q9UGJ0+Q9Y478+Q13131+Q9UGI9). As to the kind of experiment: AMP-dependent Kinase enzyme assay. An in vitro enzyme assay that detects ADP turnover that is directly proportional to AMPK activity. This uses naive AMPK that is activated during the assay with MK-8722. The format is functional. The note with it: 30 µM.

Assay [4] addresses Sialic acid-binding Ig-like lectin 9 (Homo sapiens) (UniProt Q9Y336). As to the kind of experiment: Hs-Siglec9 ALPHAscreen SOP 20170721. The note with it: 10 µM.
The subject of another assay is Trypanosoma cruzi. As to the kind of experiment: Trypanosoma cruzi phosphomannomutase and mannose-1-phosphate guanylyltransferase assay. The format is functional. To be noted: 10 µM.
For assay [5], the target named is T2, Arginase-2, mitochondrial (Homo sapiens) (UniProt P78540).
T2 sequence (whole entry): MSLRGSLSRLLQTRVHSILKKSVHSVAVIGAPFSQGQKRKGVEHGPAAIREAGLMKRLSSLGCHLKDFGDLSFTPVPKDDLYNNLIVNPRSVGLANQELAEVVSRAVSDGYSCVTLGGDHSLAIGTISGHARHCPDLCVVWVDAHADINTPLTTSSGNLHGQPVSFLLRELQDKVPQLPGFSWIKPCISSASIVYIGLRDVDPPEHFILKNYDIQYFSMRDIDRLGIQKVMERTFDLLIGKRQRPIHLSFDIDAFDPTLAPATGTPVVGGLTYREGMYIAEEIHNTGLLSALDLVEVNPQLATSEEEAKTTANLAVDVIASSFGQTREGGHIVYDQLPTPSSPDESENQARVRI
As to the kind of experiment: in vitro enzyme assay to detect the production of urea directly proportional to the activity of Arginase II. Further: in the data most compounds retested in dose-response had high values. The format is functional. To be noted: 33.3 µM.

In assay [6] the target is T3, Proteasome subunit beta (Trypanosoma cruzi) (UniProt O96673).
T3 sequence (whole entry): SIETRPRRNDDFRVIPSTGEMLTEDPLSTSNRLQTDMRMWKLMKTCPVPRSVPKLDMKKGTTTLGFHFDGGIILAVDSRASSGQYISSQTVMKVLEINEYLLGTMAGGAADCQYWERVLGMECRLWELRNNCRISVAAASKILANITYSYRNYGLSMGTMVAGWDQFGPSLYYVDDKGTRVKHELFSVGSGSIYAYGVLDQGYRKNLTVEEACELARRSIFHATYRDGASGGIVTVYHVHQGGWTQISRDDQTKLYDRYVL
As to the kind of experiment: Trypanosoma cruzi proteasome chymotrypsin-like activity (TcProtChymo) assay. Further: in the data most compounds retested in dose-response had high values. The format is functional. The note with it: 9.37 µM.

The species entered for a further assay is Homo sapiens. As to the kind of experiment: To identify inhibition of the IFN signalling (Jak-Stat) pathway via expression of an eGFP reporter gene under the control of an IFN-stimulated response element (ISRE) containing MxA promoter. To be noted: 30 µM. It counts as functional.
Assay [7] concerns the target T4, Tyrosyl-tRNA synthetase, putative (Trypanosoma cruzi (strain CL Brener)) (UniProt Q4DSP6).
T4 sequence (whole entry): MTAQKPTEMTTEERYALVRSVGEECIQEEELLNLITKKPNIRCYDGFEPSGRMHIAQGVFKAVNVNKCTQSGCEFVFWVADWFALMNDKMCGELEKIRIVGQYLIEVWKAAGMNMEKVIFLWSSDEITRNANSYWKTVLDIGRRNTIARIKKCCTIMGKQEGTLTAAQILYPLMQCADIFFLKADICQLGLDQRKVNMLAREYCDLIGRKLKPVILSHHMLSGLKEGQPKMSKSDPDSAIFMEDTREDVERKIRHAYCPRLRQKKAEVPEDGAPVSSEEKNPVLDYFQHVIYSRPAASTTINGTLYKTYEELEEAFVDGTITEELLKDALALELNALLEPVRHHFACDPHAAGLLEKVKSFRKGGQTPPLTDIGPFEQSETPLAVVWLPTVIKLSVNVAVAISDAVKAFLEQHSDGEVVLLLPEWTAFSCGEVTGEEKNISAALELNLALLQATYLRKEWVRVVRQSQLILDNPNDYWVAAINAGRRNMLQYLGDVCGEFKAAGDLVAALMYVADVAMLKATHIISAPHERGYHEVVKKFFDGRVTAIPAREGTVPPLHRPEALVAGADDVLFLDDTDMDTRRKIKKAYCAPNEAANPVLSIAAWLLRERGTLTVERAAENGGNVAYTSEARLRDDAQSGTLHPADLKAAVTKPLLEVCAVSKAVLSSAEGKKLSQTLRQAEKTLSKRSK
As to the kind of experiment: Trypanosoma cruzi tyrosyl tRNA synthetase (TcYRS) _High Tyrosine SOP. Further: in the data most compounds retested in dose-response had high values. The format is functional. The note with it: 30 µM.

The target in assay [8] is T4, Tyrosyl-tRNA synthetase, putative (Trypanosoma cruzi (strain CL Brener)). As to the kind of experiment: Trypanosoma cruzi tyrosyl tRNA synthetase (TcYRS) SOP. The format is functional. To be noted: 30 µM.
In assay [9] the target is Chromo domain-containing protein 1 (Saccharomyces cerevisiae (strain ATCC 204508 / S288c) (Baker's yeast)) (UniProt P32657). As to the kind of experiment: ScCHD-1 Enzyme Inhibition Assay. Further: in the data most compounds retested in dose-response had high values. The format is functional. The note with it: 30 µM.

Each structure is given as a SMILES string. For some of these results: Results with a measured potency or affinity are listed apart.

Protein translocase subunit SecA (Escherichia coli (strain K12)), sequence (P10408 whole entry): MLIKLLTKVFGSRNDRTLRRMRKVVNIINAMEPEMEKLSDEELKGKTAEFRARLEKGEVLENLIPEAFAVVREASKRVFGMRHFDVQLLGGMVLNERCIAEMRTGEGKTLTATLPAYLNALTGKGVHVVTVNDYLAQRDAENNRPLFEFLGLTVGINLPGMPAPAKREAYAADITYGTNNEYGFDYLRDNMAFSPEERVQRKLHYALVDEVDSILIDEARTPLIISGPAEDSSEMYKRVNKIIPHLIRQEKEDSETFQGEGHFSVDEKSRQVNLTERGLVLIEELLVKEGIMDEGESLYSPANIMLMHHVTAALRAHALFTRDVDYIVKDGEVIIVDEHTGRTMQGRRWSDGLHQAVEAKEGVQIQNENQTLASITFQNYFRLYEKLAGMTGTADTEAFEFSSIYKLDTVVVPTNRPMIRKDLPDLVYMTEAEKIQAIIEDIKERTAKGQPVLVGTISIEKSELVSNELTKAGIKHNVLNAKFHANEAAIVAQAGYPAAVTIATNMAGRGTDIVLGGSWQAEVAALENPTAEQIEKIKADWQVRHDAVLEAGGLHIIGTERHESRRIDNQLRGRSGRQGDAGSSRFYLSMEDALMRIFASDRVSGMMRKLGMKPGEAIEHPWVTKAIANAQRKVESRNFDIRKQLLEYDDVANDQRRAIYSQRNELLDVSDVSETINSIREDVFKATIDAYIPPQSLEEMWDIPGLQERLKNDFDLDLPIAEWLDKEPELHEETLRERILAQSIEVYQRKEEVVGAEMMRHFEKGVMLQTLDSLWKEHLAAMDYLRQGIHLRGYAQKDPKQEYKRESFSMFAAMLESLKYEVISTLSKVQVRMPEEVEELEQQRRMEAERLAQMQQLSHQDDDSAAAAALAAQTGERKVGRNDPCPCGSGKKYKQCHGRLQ
Chromo domain-containing protein 1 (Saccharomyces cerevisiae (strain ATCC 204508 / S288c) (Baker's yeast)), sequence (P32657 whole entry, the tested form may be a part): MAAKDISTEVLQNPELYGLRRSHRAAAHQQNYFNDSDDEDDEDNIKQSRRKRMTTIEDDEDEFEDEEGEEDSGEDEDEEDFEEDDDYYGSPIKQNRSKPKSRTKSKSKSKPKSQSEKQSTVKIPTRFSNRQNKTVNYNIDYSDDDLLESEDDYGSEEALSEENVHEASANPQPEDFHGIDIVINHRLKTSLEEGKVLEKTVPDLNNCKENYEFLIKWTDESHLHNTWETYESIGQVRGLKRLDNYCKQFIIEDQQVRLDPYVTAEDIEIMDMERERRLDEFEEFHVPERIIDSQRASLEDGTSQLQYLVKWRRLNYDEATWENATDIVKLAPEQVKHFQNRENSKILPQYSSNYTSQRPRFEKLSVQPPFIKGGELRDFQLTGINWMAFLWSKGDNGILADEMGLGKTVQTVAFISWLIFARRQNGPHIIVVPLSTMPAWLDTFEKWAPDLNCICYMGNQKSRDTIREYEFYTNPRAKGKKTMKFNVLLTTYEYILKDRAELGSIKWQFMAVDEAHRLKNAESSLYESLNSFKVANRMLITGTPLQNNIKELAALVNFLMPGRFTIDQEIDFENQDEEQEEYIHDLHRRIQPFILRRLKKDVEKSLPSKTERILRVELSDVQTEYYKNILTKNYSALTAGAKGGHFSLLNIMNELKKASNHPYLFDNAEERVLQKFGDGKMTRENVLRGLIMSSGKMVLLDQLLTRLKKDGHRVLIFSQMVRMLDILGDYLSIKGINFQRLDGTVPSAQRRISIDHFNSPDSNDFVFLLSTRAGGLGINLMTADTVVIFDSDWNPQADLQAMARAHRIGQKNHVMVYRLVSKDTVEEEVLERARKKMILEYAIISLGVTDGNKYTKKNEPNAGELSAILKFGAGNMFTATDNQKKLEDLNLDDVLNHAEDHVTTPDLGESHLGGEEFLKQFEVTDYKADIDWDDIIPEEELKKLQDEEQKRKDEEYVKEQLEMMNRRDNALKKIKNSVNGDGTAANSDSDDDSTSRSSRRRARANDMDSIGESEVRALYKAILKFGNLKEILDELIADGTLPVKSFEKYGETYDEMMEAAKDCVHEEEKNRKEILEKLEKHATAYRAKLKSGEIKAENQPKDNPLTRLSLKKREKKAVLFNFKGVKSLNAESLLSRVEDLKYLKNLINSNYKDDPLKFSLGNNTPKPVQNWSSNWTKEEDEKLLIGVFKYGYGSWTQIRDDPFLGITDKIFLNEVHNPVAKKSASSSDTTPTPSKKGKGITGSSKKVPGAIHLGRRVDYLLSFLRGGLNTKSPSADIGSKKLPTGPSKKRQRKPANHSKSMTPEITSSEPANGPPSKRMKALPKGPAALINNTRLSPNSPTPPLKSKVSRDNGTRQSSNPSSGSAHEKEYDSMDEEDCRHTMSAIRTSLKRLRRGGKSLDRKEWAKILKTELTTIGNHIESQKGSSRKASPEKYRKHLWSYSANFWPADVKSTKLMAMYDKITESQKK
Sialic acid-binding Ig-like lectin 9 (Homo sapiens), sequence (Q9Y336 whole entry): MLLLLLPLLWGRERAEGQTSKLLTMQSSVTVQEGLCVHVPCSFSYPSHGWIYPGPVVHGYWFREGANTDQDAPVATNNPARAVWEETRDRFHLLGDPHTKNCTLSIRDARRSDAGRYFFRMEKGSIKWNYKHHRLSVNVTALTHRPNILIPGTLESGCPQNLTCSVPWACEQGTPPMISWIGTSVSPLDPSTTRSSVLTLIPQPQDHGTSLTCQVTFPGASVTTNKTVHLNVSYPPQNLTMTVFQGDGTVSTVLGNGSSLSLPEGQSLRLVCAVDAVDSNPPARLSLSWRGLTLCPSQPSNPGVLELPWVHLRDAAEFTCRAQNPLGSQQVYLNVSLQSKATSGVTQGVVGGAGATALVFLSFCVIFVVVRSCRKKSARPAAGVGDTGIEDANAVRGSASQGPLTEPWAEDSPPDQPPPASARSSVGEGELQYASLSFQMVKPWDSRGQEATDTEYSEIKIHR

In the case of `CCCNC(=O)C1CCN(Cc2csc(C(C)(C)C)n2)CC1`, the Percent Effect in [1] is -0.61%; in assay [2], 10.1%; in [3] it was -4.65%; in assay [4] it was -1.57%; with Trypanosoma cruzi, -4.44%; in assay [5], 6.08%. In addition, the Percent Effect is 6.63% in assay [6]; 12.5% in the assay listed under Homo sapiens; -0.493% in assay [7]; 8.86% in [8]; -6.15% in assay [9].
On to `Cc1ccc(C(=O)NC2CCN(Cc3noc(CC(C)C)n3)CC2)s1`, for which the Percent Effect in assay [1] was -4.45%; in [2], 2.6%; in assay [3], 3.54%; in assay [4], 0.891%; with Trypanosoma cruzi, -8.75%; in assay [5], -8.28%. The Percent Effect is 8.82% in [6]; 29.7% in the assay filed under Homo sapiens; -3.23% in assay [7]; 1.24% in assay [8]; -1.38% in assay [9].
Regarding `CCOCCn1nc(C)cc1C(=O)N1CC[C@](C)(O)[C@H](C)C1`, the Percent Effect in assay [1] is -5.83%; in assay [2], 5.41%; in assay [3], -0.231%; in assay [4], 3.85%; in the assay with Trypanosoma cruzi it was -4.25%; in [5], -1.91%. Besides, the Percent Effect was 6.03% in assay [6]; -3.48% in the assay filed under Homo sapiens; 2.65% in assay [7]; 9.76% in assay [8]; -1.04% in assay [9].
With `O=C(Cc1ccccn1)N1CCN(CC2CC2)c2ncccc2C1`, the Percent Effect is -4.53% in [1]; 10.7% in assay [2]; 3.91% in assay [3]; 0.314% in assay [4]; 0.591% in the assay on Trypanosoma cruzi; -0.699% in [5]. Besides, the Percent Effect in [6] is 4.85%; in the assay filed under Homo sapiens it was 9.79%; in [7] it was 6.38%; in assay [8], 16.7%; in [9], -7.07%.
`Cc1cnn(CCNCc2cccnc2)c1`: the Percent Effect is -3.48% in assay [1]; -11.4% in assay [2]; 6.23% in assay [3]; 2.04% in assay [4]; -2.36% with Trypanosoma cruzi; 1.5% in [5]. The Percent Effect in assay [6] was 8.92%; in the assay filed under Homo sapiens, 16.9%; in assay [7] it was 2.08%; in [8] it was 7.59%; in assay [9], -6.41%.
Consider `Cc1cc(C)c(CNC(=O)NCc2ccc3c(c2)CCC3)c(=O)[nH]1`, for which the Percent Effect is -1.46% in assay [1]; 10.5% in assay [2]; -2.73% in [3]; 4% in assay [4]; -3.38% in the assay with Trypanosoma cruzi; 4.6% in assay [5]. For the same compound, the Percent Effect was 6.85% in [6]; 4.84% in the assay listed under Homo sapiens; 5.39% in assay [7]; 0% in [8]; 0.252% in assay [9].
With `CCNc1cc2c(nn1)CCN(C(=O)CC1CCCCC1)C2`, the Percent Effect was -8.49% in assay [1]; 12.7% in assay [2]; 0.0974% in assay [3]; 9.47% in assay [4]; 1.42% with Trypanosoma cruzi; 3.04% in assay [5]. Also, the Percent Effect was -0.0819% in assay [6]; -11.3% in the assay filed under Homo sapiens; 16.3% in assay [7]; 8.86% in assay [8]; -8.44% in assay [9].
On to `OC(CN1CCN(Cc2ccc(F)c(F)c2)CC1)C1CC1` (stereo unspecified), for which the Percent Effect in [1] is -3.08%; in [2], 8.22%; in assay [3], 2.45%; in [4], 0.902%; in the assay on Trypanosoma cruzi, 5.68%; in [5], -1.82%. For the same compound, the Percent Effect was 8.16% in [6]; 13.1% in the assay filed under Homo sapiens; 6.45% in assay [7]; 20% in assay [8]; -6.1% in [9].
Consider `C[C@@H]1CN(C(=O)c2ccc(C#N)nc2)C[C@@]1(O)C1CC1`, for which the Percent Effect in assay [1] is -4.79%; in [2] it was 13.5%; in assay [3] it was -4.57%; in [4], 30.4%; with Trypanosoma cruzi it was 9.65%; in [5], -1.91%. Moreover, the Percent Effect is 5% in [6]; 1.76% in the assay filed under Homo sapiens; 2.65% in assay [7]; 14.6% in [8]; -12.3% in assay [9].
As for `CCN(CC)C(C(=O)NCc1ccc(N2CCCC2)nc1)C(C)C` (stereo unspecified), the Percent Effect was -6% in [1]; 5.41% in [2]; -3.6% in [3]; 6.67% in [4]; -5.94% with Trypanosoma cruzi; -4.41% in assay [5]. For the same compound, the Percent Effect in [6] was 11.9%; in the assay filed under Homo sapiens, 10.1%; in assay [7], 2.46%; in [8], 1.24%; in [9] it was -4.84%.
On to `CCOc1ccc(Cl)c(C(=O)N2CCN(CCO)CC2)n1`, for which the Percent Effect in assay [1] is -5.67%; in assay [2], 10.4%; in [3] it was -0.195%; in assay [4] it was 9%; in the assay with Trypanosoma cruzi, -3%; in assay [5], 0.356%. The Percent Effect in assay [6] is 4.05%; in the assay listed under Homo sapiens it was 5.42%; in assay [7], 4.85%; in assay [8], 9.76%; in assay [9] it was -4.45%.
